p53ts 32C tox: qHTS Screen for Compounds that Selectively Target Cancer Cells with p53 Mutations: Cytotoxicity of p53ts Cells at the Permissive Temperature | H1299-p53A138V at 32C, ATP luminescence viability, 24 h | Potency, µM (top dose mostly 46.1 µM), for inactives: at the highest dose activity change, negative = cytotoxicity, usual class: cytotoxic | 130,000 tested, 0.93% active | AID 924, 2007;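 note: 0% = DMSO and -100% = full killing by reference compound; nearly all actives have a fitted effect of over 55% in size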
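Viability by ATPlite luminescence after 24 h compound treatment (up to 46 uM) at the permissive 32C. Cells are H1299 carrying p53 A138V. Scale runs from DMSO basal to 100 uM tamoxifen as full kill; AC50 from Hill fits.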
IkB sig inh: IkB Signaling; Potency, µM (doses to about 57.1 µM), for inactives: at the top dose IkBa stabilization activation; 110,000 tested, 0.04% active; ABC-DLBCL IkBa-CBG/CBR dual luciferase ratio, 4 h; response scale: scaled: untreated 0%, proteasome inhibitor 100%; active = well fitted curve in the direction sought with a large enough effect in the signal ratio, not every such curve was filed as active; inconclusive = small, poorly fitted or top-dose-only effect, or a change in a side signal; the % refers to the signal ratio;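 note: the direction sought is a rising ratio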
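In this assay, an IκBα–CBG68 fusion accumulates when IKK-driven degradation is blocked; native CBR normalizes for cell number. OCI-Ly3 cells were treated 4 h with compound and doxycycline, then green and red light read after Chroma-Glo addition.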
p53ts 39C kill: qHTS Screen for Compounds that Selectively Target Cancer Cells with p53 Mutations: Cytotoxicity of p53ts Cells at the Nonpermissive Temperature. AID 902, 2007. Potency, µM (highest dose often 46.1 µM), for the others: at the top dose activity change, negative = cell killing, hits mostly cytotoxic. 130,000 tested, 1.5% active. H1299-p53A138V viability at 39C, ATP luminescence, 24 h; note: % is set by controls: 0 for no effect and ±100 for the full control effect; nearly all actives have a fitted effect of over 55% in size
Peg3 imprint: qHTS Assay for Compounds that Induce Erasure of Genomic Imprints | mouse ES Peg3-LacZ reporter, beta-gal luminescence, 40 h | Potency, µM (series often up to 60.7 µM), for the others: at the top dose activity change, positive = activation, hits mostly activators | 110,000 tested, 0.02% active | AID 1948, 2009
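Each well holds 300 Peg3LacZ-Neo (maternal) female ES cells incubated 40 h at 37C, 5% CO2. LacZ is measured by BetaGlo luminescence, with AC50 and maximum efficacy derived from dose-response curves.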
Active calls of the source: *; ? = inconclusive; · = no result shown; ! = not confirmed by another sample; [ ] = another dose, or the depositor's remark. A selection: hits, their analogues and other compounds. The true share with any hit is near 1.8%. Unless noted, calls come from the whole dose curve; as a rule, active = well fitted curve in the direction sought with a large enough effect; inconclusive = small, poorly fitted or top-dose-only effect, or another doubt; inactive = no such curve, though single readings can be large; an effect the other way counts as inactive or inconclusive. Potency is the fitted concentration of half-maximal effect.

SMILES	p53ts 32C tox	IkB sig inh	p53ts 39C kill	Peg3 imprint
Fc1ccc(-c2cn3cc(Cc4ccccc4Cl)sc3n2)cc1	7.9µM*	?	5µM*	26%[10.9 µM]
COC(=O)c1ccc(OCC(=O)c2ccc(O)cc2O)cc1	13µM*	?	13µM*	-59%
NC(=O)C1CCN(C(=O)c2ccc(NC(=O)c3nsc4ccccc34)cc2)CC1	2µM*	?	2.5µM*	-32%[10.9 µM]
CC(=O)Nc1cc(OC(C)=O)c2nonc2c1OC(C)=O	3.2µM*	?	7.9µM*	-80%
Cc1ccc(NC(=O)CSc2[nH]c(=O)ncc2C)cc1	0.1µM*	-2%	10µM*	-21%[10.9 µM]
Cc1ccc(C2=[N+]([O-])C3(CCCCC/C3=N\O)N(O)C2(C)C)o1 (configuration not stated)	4%	1%	3%	6%
CCOC(=O)c1cccc(NC(=O)c2cnccn2)c1	-2%	-1%	-10%	-35%
Clc1cccc(-c2nnc(-c3ccccc3)o2)c1	10µM*	?	13µM*	-83%
Cc1cc(Nc2cccc(Cl)c2)nc2ccc(NC(=O)Cc3cccc(C(F)(F)F)c3)cc12	-7%	·	·	·
O=C1c2ccccc2-c2onc3ccc(NCCCn4ccnc4)c1c23	-28%	-2%	?	-32%
CCOC(=O)c1ccc(N2C(=O)C(O)=C(C(C)=O)C2c2ccccc2)cc1 (configuration not stated)	4%	·	-3%	·
COc1cc(NC(=O)c2cc3c(s2)-c2ccccc2OC3)cc(OC)c1OC	13µM*	?	?	-9%[10.9 µM]
CCOc1ccc(-n2nc3ccc(NC(=O)c4ccc(-c5cccc(Cl)c5)o4)cc3n2)cc1	?	?	7.9µM*	-35%[10.9 µM]
CC(=O)Nc1cccc(-c2nnc(SCC(=O)c3cc([N+](=O)[O-])ccc3Cl)o2)c1	?	?	13µM*	-27%[10.9 µM]
CCCC(=O)Nc1ccc2nn(-c3ccc(CC)cc3)nc2c1	-17%	-5%	10µM*	-10%[10.9 µM]
OC[C@H]1O[C@@H](n2cnc3c(NCCc4ccccc4)ncnc32)[C@H](O)[C@H]1O	11%	·	-12%	-21%
Cn1c(=O)n(C)c2cc(NS(=O)(=O)c3ccc4c(c3)CCCC4)ccc21	-1%	7.9µM*	-9%	-16%
Cc1cc(C(=O)CN2C(=O)c3ccccc3S2(=O)=O)c(C)n1CC1CCCO1 (configuration not stated)	2.5µM*	0%	1µM*	-91%
Cc1ccc(C2=CC(c3ccccc3F)n3c(nc4ccccc43)N2)cc1C (configuration not stated)	?	?	13µM*	-15%[10.9 µM]
CCCOc1ccc(N)cc1N	20µM*	27%	-21%	-21%
O=S(=O)(c1ccc(-c2cc(C(F)(F)F)on2)s1)N1CCN(c2ccccc2)CC1	-1%	-4%	-9%	-9%[10.9 µM]
Clc1ccc2nc(-c3ccccc3)[nH]c2c1	10µM*	·	13µM*	-89%
CCN1CCN(C(=O)c2cc3c(=O)n4ccccc4nc3n2Cc2ccccc2)CC1	13µM*	1%	13µM*	-88%
O=C(Nc1cc2c(cc1C(=O)c1ccccc1)OCCO2)c1ccc(Br)cc1	-6%	6%	20µM*	-17%[10.9 µM]
CC(C)(C)CC(C)(C)c1ccc(O)c(Cc2ccc(Cl)cc2Cl)c1	?	·	25µM*	-35%
SMILES	p53ts 32C tox	IkB sig inh	p53ts 39C kill	Peg3 imprint
Cc1ccc(CNC(=O)c2cc3c(s2)-c2c(C)cccc2OC3)cc1	-8%	?	?	22%[10.9 µM]
O=C(/C=C/c1cn(CC(O)CN2CCCCCC2)c2ccccc12)c1ccc(Br)cc1 (configuration not stated)	-4%	6%	?	10%[10.9 µM]
N#Cc1c(C(F)(F)F)cc(-c2cccs2)nc1SCC(=O)Nc1cccc(Cl)c1	-2%	1%	-5%	-4%[10.9 µM]
c1ccc2c(NC3CCNCC3)nc(-c3ccoc3)nc2c1	2%	0%[11.4 µM]	1%	26%
CCOC(=O)c1ccc(NC(=O)c2cc(=O)c3cc(CC)ccc3o2)cc1	10%	-1%	26%	-6%[10.9 µM]
COCCCNC(=O)C(=O)Nc1c2c(nn1-c1cccc(Cl)c1)CSC2	2%	2%	-12%	-10%[10.9 µM]
CCCCNC(=O)CSc1nnc(C)c2c(C)n(-c3ccccc3)nc12	7%	?	16µM*	11%[10.9 µM]
CC(Oc1ccc(O)cc1)(P(=O)(O)O)P(=O)(O)O	3%	0%	-4%	-2%
COc1ccc(C2=NOC(C(=O)N3CCCc4ccccc43)C2)cc1 (configuration not stated)	?	?	-29%	-13%
Cc1ccc(Cl)cc1Nc1nn2c(=O)c3ccc(C(=O)NCc4ccc(F)cc4)cc3nc2s1	1%	?	13µM*	-12%[10.9 µM]
CCc1ccccc1NC(=O)C1=CC(c2ccc(OC)c(OC)c2)=NS(=O)(=O)N1C	3%	0%	7%	-16%[10.9 µM]
O=c1c2c(nc3c(-c4ccc(Cl)cc4)c[nH]n13)CCCC2	-16%	?	20µM*	-9%
O=C(Nc1ccc(OC(F)(F)F)cc1)c1cc2ccccn2n1	?	-4%	?	-21%[10.9 µM]
Cc1ccc(N(CC(=O)N2CCN(c3cccc(Cl)c3)CC2)S(=O)(=O)c2c(C)noc2C)cc1	5%	?	14%	?
COc1cccc(N2CCN(C(=O)CCCn3c(=O)[nH]c4ccc(Br)cc4c3=O)CC2)c1	13µM*	?	-17%	-14%[10.9 µM]
Cn1c(=O)c(C(=O)COC(=O)c2cc(-c3ccccc3)nc3ccccc23)c(N)n(Cc2ccccc2)c1=O	1%	·	-6%	-14%
COc1ccc(N2Cc3cccc(C(=O)Nc4ccc(C(C)C)cc4)c3C2=O)cc1	5µM*	-1%	4µM*	-12%[10.9 µM]
COc1ccc(NC(=O)c2ccc3c(c2)OCO3)cc1Cl	5µM*	1%	13µM*	-78%
O=C(CSc1nc2scc(-c3ccco3)c2c(=O)n1-c1ccccc1)NCC1CCCO1 (configuration not stated)	3%	7.9µM*	9%	-40%
Cc1ccc(Cc2cn3cc(-c4ccccc4)nc3s2)cc1	?	?	4µM*	-22%[10.9 µM]
Nc1nc(-c2nc3ccccc3[nH]2)cs1	16µM*	?	13µM*	-82%
Cc1ccc(-n2ncc3c(NC(C)c4ccccc4)ncnc32)cc1 (configuration not stated)	?	?	?	-12%[10.9 µM]
O=C(Nc1c(C(=O)Nc2ccc3c(c2)OCCO3)cnn1-c1ccccc1Cl)c1ccco1	-5%	?	-2%	-1%
O=C(Nc1ccccc1C(F)(F)F)c1cc2ccccn2n1	10µM*	3%	7.9µM*	-31%[10.9 µM]
CCOc1ccc(C2=CC(c3cccc(Br)c3)n3c(nc4ccccc43)N2)cc1Cl (configuration not stated)	-7%	6%	-18%	-22%[10.9 µM]
COc1cccc(C(=O)Nc2ccccc2C(=O)OCc2cc(=O)n3c(C)csc3n2)c1	-4%	4%	-5%	-6%[10.9 µM]
Cn1c(=O)c2c(nc(NC3CCCCC3)n2Cc2ccccc2)n(C)c1=O	5µM*	?	26%	-19%
O=C(NCC1CCN(Cc2cccc(Cl)c2)CC1)Nc1ccc(F)c(Cl)c1	11%	?	?	-10%[10.9 µM]
CN(C)CCCN1c2ccccc2Sc2ccc3ccccc3c21	-3%[9.22 µM]	1%[11.4 µM]	-1%[9.22 µM]	-17%[10.9 µM]

Screens as filed in PubChem.
